Measurements as given in PubChem BioAssay (NCI).
Compounds without any hit were thinned out: in the full panel of roughly 83,000, 20% have a hit.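 Step 1: grow cells in 96-well plates. Step 2: add test compound at a single concentration. Step 3: incubate 48 h. Step 4: record percent growth.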 The source made the active and inactive calls. How the source made its calls: active means growth percent below 10; inactive means the rest.

Each molecule was assayed on MDA-MB-468 breast (assay: NCI-60 one-dose screen, 48 h (100 = growth as untreated, 0 = no growth, -100 = all killed)). Settings: 10 µM unless noted.
For `N#CCc1ccc([N+](=O)[O-])cc1`, the growth was 96.8% (inactive).
For `COc1ccc(OC)c(/C=C/C(=O)c2c(C)nc3ccccc3c2/C=C/c2ccccc2)c1`, the growth was 60.5% (inactive).
`C#CCOc1cccc(Nc2c(Cl)c(CCl)nc3ccc(Oc4ccccc4)cc23)c1` was tested, and the growth was 24.7% (inactive).
`Cc1ccc(C2CC(c3ccc(Nc4nc(NCCO)nc(Nc5ccc(Cl)cc5)n4)cc3)=NN2c2cc(Cl)cc(Cl)c2)cc1` (stereo not drawn) was tested, and the growth was 102% (inactive).
For `COc1ccc(-c2nsc3c2NC(=O)CC3c2cccc(Cl)c2)cc1` (stereo not drawn), the growth was -6.39% (active).
`CC1(C)CC[C@]2(C(=O)Nc3ccccn3)CC[C@]3(C)C(=CC[C@@H]4[C@@]5(C)C/C(=C/c6ccncc6)C(=O)C(C)(C)[C@@H]5CC[C@]43C)[C@@H]2C1` was tested, and the growth was 19.2% (inactive).
`CCCc1cc2cc(-n3nc(C)c4c3CC(C)(C)CC4=O)cc(NC3CCSCC3)c2c(=O)[nH]1` was tested, and the growth was 14.3% (inactive).
For `COc1ccc(-c2nnc(COc3ccc(NC(=O)Nc4cccc(C(F)(F)F)c4)cc3F)o2)cc1`, the growth was 46.1% (inactive).
In the case of `Cc1ccc(OC2=C(C#N)C(=N)N3C(=NN2)Sc2c(C)ccc(C)c23)cc1`, the growth is reported as 110% (inactive).
For `C#CCOc1ccc(-c2csc(NC(=O)C=C)n2)cc1NS(=O)(=O)c1cccc2c(N(C)C)cccc12`, the growth was 11.3% (inactive).
With `COc1cc(-c2nn(-c3ccc(Br)cc3)cc2CO)ccc1O` the growth was 96.1% (inactive).
`CCCCCCNC(=O)Nc1ncnc2c1ncn2-c1ccccc1` was tested, and the growth was 105% (inactive).
`C/C(=N/NC(=S)Nc1ccccc1)c1nc2ccc(Cl)cc2[nH]1` was tested, and the growth was -44.3% (active).
